# Data: PubChem BioAssay
# Activity calls are given as the source filed them.
# Key:
# [1] = test system: Plasmodium falciparum Sir2 (PF13_0152, Sir2A); assay: pfSir2 binders on small-molecule microarrays, primary screen, biochemical, small-molecule microarray, 635 nm fluorescence (AID 1098); details: small-molecule microarray binding, fluorescence 635 nm; higher = more signal;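 note: score merges spot fluorescence intensity with its signal-to-noise ratio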
# [2] = small-molecule microarray binders of probe aDKK1, primary screen, biochemical, biotinylated probe, 635/667 nm fluorescence (AID 1099); details: higher = more signal;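 note: score merges 667nm spot fluorescence with signal to noise across triplicate slides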
# [3] = small-molecule microarray binders of probe aCHRDL2, primary screen, biochemical, biotinylated probe, 635/667 nm fluorescence (AID 1100); details: higher = more signal
# [4] = splicing luciferase reporter signal modulators, primary screen, spliceosome inhibition project, cell-based, HEK293, splice +/- reporter (AID 1101); details: luminescence, 24 h, higher = more signal, called active from +8 up or from −8 down;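 note: HEK293 cells carrying a splicing-competent luciferase reporter gene; test concentration not given here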
# [5] = target: Fibroblast growth factor 10 (Homo sapiens) (UniProt O15520); assay: FGF10 binders on small-molecule microarrays, primary screen, biochemical, small-molecule microarray, 635 nm fluorescence (AID 1102); details: FGF10 binding, fluorescence 635 nm, higher = more signal
# Sequence of Fibroblast growth factor 10 (Homo sapiens) (O15520 whole entry, looked up): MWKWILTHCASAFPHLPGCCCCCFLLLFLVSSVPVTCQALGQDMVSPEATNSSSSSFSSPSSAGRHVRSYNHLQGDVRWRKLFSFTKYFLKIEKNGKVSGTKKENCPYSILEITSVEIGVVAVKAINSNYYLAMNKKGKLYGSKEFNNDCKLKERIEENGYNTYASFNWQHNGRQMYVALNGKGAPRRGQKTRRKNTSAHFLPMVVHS
# [6] = test system: glycogen synthase kinase-3 (GSK3A per assay name; protocol says GSK3B); assay: GSK3 binders on small-molecule microarrays, primary screen, biochemical, small-molecule microarray, 635 nm fluorescence, GSK3A (AID 1103); details: small-molecule microarray binding, fluorescence 635 nm; higher = more signal; note: the record names both GSK3A and GSK3B
# [7] = target: Epidermal growth factor receptor (Homo sapiens) (UniProt P00533); assay: EGFR binders on small-molecule microarrays, primary screen, biochemical, small-molecule microarray, 635 nm fluorescence (AID 1104); details: EGFR binding, higher = more signal;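 note: score merges 667 nm emission intensity with spot signal to noise over triplicate slides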
# Sequence of Epidermal growth factor receptor (Homo sapiens) (P00533 whole entry, looked up): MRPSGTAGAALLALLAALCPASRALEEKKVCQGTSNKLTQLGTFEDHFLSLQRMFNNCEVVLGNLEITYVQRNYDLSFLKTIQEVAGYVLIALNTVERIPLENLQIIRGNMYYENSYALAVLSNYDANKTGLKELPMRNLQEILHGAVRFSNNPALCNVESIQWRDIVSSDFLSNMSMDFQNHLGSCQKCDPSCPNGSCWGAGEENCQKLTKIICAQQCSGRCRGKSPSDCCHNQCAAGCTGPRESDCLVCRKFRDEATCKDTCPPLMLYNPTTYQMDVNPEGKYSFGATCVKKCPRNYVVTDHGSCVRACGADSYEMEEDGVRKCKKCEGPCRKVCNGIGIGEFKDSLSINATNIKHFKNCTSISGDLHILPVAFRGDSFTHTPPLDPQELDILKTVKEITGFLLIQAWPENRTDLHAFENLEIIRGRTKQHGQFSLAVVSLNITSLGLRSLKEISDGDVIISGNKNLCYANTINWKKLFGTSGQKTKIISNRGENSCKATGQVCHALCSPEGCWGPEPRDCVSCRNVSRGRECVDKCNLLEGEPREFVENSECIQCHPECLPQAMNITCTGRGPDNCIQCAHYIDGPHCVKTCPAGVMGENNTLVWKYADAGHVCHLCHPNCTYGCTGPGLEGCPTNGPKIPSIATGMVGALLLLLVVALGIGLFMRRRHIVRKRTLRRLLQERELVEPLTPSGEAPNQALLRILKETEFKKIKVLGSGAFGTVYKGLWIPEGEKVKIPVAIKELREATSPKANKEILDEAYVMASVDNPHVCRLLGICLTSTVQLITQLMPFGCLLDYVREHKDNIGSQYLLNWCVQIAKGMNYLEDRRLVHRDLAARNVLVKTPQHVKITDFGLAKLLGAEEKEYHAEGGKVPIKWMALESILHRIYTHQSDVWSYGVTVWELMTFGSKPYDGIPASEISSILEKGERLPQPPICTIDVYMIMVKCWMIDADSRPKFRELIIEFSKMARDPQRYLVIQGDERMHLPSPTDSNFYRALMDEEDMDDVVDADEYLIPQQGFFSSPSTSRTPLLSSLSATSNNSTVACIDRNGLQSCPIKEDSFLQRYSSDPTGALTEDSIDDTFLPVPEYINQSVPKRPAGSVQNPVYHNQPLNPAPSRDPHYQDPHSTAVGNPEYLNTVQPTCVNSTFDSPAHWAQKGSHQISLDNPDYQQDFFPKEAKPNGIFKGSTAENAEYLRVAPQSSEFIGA
# [8] = target: Follistatin-related protein 3 (Homo sapiens) (UniProt O95633); assay: FSTL3 binders on small-molecule microarrays, primary screen, biochemical, small-molecule microarray, 635 nm fluorescence (AID 1105); details: FSTL3 binding, higher = more signal;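 note: score merges emission near 667 nm and signal to noise per printed spot across three slides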
# Sequence of Follistatin-related protein 3 (Homo sapiens) (O95633 whole entry, looked up): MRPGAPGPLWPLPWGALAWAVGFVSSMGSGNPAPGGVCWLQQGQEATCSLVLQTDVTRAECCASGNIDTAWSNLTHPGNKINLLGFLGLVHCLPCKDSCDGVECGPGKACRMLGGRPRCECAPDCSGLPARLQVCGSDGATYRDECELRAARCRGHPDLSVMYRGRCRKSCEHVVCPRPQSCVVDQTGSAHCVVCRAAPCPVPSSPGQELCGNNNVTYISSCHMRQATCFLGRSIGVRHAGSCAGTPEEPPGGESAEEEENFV
# [9] = target: Dickkopf-related protein 1 (Homo sapiens) (UniProt O94907); assay: DKK1 binders on small-molecule microarrays, primary screen, biochemical, small-molecule microarray, 635 nm fluorescence scan (AID 1106); details: DKK1 binding, higher = more signal;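 note: score merges emission near 667 nm with signal to noise over three replicate slides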
# Sequence of Dickkopf-related protein 1 (Homo sapiens) (O94907 whole entry, looked up): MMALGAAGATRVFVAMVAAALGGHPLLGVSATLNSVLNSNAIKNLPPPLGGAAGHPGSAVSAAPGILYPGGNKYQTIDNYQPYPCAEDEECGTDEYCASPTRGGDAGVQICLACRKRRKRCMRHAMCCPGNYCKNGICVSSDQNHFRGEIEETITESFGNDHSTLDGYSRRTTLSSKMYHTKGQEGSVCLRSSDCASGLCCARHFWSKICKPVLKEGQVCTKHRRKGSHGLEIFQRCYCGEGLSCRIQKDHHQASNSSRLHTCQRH
# [10] = test system: Inhibin beta A chain (activin A); assay: INHBA (activin A) binders on microarrays, primary screen, biochemical, small-molecule microarray, 635 nm fluorescence scan (AID 1107); details: small-molecule microarray binding, higher = more signal;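 note: mouse activin A protein probed at 4.33 µg/mL on printed slides; score merges bound-protein fluorescence near 667 nm with spot signal-to-noise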
# [11] = test system: Human papillomavirus type 1a protein E7 (residues 44-93); assay: HPV1a E7 fragment binders on microarrays, primary screen, biochemical, small-molecule microarray, residues 44-93, 635 nm fluorescence (AID 1108); details: small-molecule microarray binding, fluorescence 635 nm; higher = more signal;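 note: E7 fragment applied at 1 µg/mL in TBST for 1 h at 4 C; score combines spot fluorescence with its signal to noise ratio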
# [12] = modulators of HCV replicon luciferase signal, primary screen, HCV replication inhibitor project, Huh7 cells, luciferase reporter (AID 1109); details: 48 h, higher = more signal;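 note: huh7 hepatoma cells harbouring a luciferase neomycin HCV replicon reporter; luciferase luminescence as measure of HCV replicon replication; test concentration not given here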
# [13] = target: Left-right determination factor 2 (Homo sapiens) (UniProt O00292); assay: LEFTY2 binders on small-molecule microarrays, primary screen, biochemical, small-molecule microarray, 635 nm fluorescence scan (AID 1110); details: LEFTY2 binding, higher = more signal
# Sequence of Left-right determination factor 2 (Homo sapiens) (O00292 whole entry, looked up): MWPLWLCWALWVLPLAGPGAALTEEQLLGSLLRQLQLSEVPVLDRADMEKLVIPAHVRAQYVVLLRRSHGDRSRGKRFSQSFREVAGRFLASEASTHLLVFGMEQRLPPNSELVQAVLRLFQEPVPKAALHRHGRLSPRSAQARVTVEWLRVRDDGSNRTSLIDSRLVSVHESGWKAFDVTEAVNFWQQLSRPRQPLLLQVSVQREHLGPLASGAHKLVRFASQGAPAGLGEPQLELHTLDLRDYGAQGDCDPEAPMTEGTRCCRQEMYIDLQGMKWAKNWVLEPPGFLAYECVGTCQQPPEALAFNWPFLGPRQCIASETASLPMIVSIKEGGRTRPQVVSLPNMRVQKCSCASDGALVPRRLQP
# [14] = target: Calmodulin-1 (Homo sapiens) (UniProt P0DP23); assay: CALM1 binders on microarrays, EGTA buffer, profiling panel, biochemical, small-molecule microarray, Cy5-labelled CALM1 (AID 1111); details: Cy5-CALM1 binding fluorescence, higher = more signal;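 note: labelled calmodulin applied in Tris saline Tween buffer holding calcium plus EGTA and DTT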
# [15] = target: Calmodulin-1 (Homo sapiens) (UniProt P0DP23); assay: calcium-bound CALM1 binders on microarrays, profiling panel, artefact control for SMM control-protein annotation, biochemical, small-molecule microarray, Cy5-labelled CALM1, plus calcium (AID 1112); details: Cy5-CALM1 binding fluorescence, higher = more signal;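 note: score merges spot fluorescence with signal to noise from triplicate slides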
# [16] = small-molecule microarray binders of probe aWnt5a, primary screen, biochemical, biotinylated probe, 635/667 nm fluorescence (AID 1113); details: higher = more signal;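 note: score merges 667 nm fluorescence intensity with signal-to-noise per printed feature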
# [17] = small-molecule microarray binders of probe aShh, primary screen, biochemical, biotinylated probe, 635/667 nm fluorescence (AID 1114); details: higher = more signal;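 note: probe is biotin-labelled aShh protein from a stem cell growth factor screen; measures binding of labelled protein to compounds printed on the slide; score merges feature fluorescence at 667 nm with signal-to-noise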
# [18] = small-molecule microarray binders of probe aNog, primary screen, biochemical, biotinylated probe, 635/667 nm fluorescence (AID 1115); details: higher = more signal;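 note: probe is biotinylated aNog protein used at 0.15 µg/mL for 1 h at 4 C; z-score combines 667 nm fluorescence of each spot with its signal to noise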
# [19] = target: Torsin-1A-interacting protein 1 (Homo sapiens) (UniProt Q5JTV8); assay: LAP1 binders from COS7 cell lysate, primary screen, small-molecule microarray, 635/667 nm fluorescence (AID 1116); details: COS7-hLAP1 lysate binding, 635 nm fluorescence, higher = more signal
# Sequence of Torsin-1A-interacting protein 1 (Homo sapiens) (Q5JTV8 whole entry, looked up): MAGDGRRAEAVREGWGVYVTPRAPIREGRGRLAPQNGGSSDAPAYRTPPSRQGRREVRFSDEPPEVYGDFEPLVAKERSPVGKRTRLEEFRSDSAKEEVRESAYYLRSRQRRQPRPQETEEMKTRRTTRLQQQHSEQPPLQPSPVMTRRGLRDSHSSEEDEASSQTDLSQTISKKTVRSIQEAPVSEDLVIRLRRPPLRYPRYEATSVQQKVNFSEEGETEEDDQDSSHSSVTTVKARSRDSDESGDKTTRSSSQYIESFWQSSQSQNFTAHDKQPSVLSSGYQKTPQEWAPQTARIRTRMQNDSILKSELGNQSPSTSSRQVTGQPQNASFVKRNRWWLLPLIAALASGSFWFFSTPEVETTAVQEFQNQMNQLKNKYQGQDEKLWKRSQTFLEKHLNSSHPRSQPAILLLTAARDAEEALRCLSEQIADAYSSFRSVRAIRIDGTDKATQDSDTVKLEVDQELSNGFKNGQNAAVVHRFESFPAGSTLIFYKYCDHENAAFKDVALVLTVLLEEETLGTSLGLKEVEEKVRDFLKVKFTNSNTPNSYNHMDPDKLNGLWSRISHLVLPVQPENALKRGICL
# [20] = target: Alpha-bungarotoxin (Bungarus multicinctus) (UniProt P60615); assay: alpha-bungarotoxin binders on microarray, profiling panel, artefact control for SMM control protein annotation, biochemical, small-molecule microarray, Alexa647 label, 635/667 nm fluorescence (AID 1117); details: alpha-BTX-A647 binding fluorescence, higher = more signal
# Sequence of Alpha-bungarotoxin (Bungarus multicinctus) (P60615 whole entry, looked up): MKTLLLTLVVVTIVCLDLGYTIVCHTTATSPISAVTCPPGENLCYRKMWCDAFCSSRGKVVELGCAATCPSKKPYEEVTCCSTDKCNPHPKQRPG
SMILES,composite z-score [1],composite z-score [2],composite z-score [3],z-score [4],composite z-score [5],composite z-score [6],composite z-score [7],composite z-score [8],composite z-score [9],composite z-score [10],composite z-score [11],z-score [12],composite z-score [13],composite z-score [14],composite z-score [15],composite z-score [16],composite z-score [17],composite z-score [18],composite z-score [19],composite z-score [20]
COCCOC(=O)N1C(=O)[C@@]2(c3cc(C#Cc4ccc(OC)cc4)ccc31)[C@H](c1ccccc1OCCO)N1[C@H](c3ccccc3)[C@H](c3ccccc3)OC(=O)[C@H]1[C@@H]2C(=O)N1CCN(c2ncccn2)CC1,0.864,-0.0148,0.116,-0.0173 (inactive),0.743,0.806,0.339,0.369,0.27,0.345,1.18,-1.49,0.278,0.694,0.805,-0.118,0.13,0.121,0.949,0.876
CC(=O)NCCCC[C@@H]1NC(=O)[C@@H]2C[C@H](C(=O)NCCCCCCNC(=O)CS)[C@H](c3cccc(OCCO)c3)N2C1=O,1.76,-0.0828,0.466,-0.289 (inactive),0.639,1.12,0.37,0.325,0.791,0.388,0.517,-0.938,0.221,0.572,0.361,0.0004,-0.142,-0.196,0.16,0.505
O=C1C2C=CC(C(O)c3c(F)cccc3Cl)N(Nc3ccccc3)C2C(=O)N1c1ccccc1 (stereo not given),0.741,0.532,0.256,-0.00944 (inactive),0.581,1.3,0.271,1.34,0.236,0.672,1.46,-0.927,0.407,1.46,0.546,0.0775,0.969,1.59,0.765,0.933
COc1cc(CO)cc(I)c1O[C@H]1C=C(C(=O)NCCO)C[C@@H](N(CCN2CCOCC2)C(=O)C2CCOC2)[C@@H]1O (stereo not given in full),0.505,-0.424,-0.544,-0.145 (inactive),1.29,0.437,-0.0432,0.742,0.507,-0.584,-0.923,-0.282,0.897,-0.0002,-0.543,-0.247,0.0639,-0.281,0.085,0.0392
CCOc1cc(C(O)C2C=CC3C(=O)N(c4ccccc4)C(=O)C3N2Nc2ccccc2)ccc1O (stereo not given),0.716,-0.0126,0.834,0.608 (inactive),0.671,0.0622,-0.114,0.128,-0.832,0.829,1.31,-0.0374,0.181,0.0041,-0.748,-0.0312,0.191,0.387,0.604,0.147
COc1ccc(CCNC(=O)[C@@H]2c3ccccc3C(=O)N(C3Cc4ccccc4C3)[C@H]2c2ccc(CO)cc2)cc1,0.613,-0.124,0.857,0.54 (inactive),0.0846,0.316,-0.19,0.0595,-0.337,0.832,1.35,-1.14,0.0971,0.329,0.732,-0.0738,0.0856,-0.417,1.24,0.134
